KLK7 zymogen act: activators of human kallikrein-7 zymogen | P49862 | purified proKLK7, EDANS-DABCYL substrate fluorescence; 100% is mature enzyme control, 0% vehicle | activation, % at 7 µM | actives 0.9% (n = 370,000) | AID 652039;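 active = activation above the mean of all tested compounds plus 3 SD, computed per campaign excluding outliers beyond control limits, cut at about 13% in these data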
ADAM17 inh: ADAM17 inhibition, QFRET primary screen; recombinant ADAM17, EDANS/DABCYL FRET peptide cleavage; actives 0.83% (n = 370,000); P78536; inhibition, % at 6.95 µM;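 active = inhibition above the mean of compounds lying between control limits plus 3 SD, set per campaign, cut at about 8.5% in these data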
PLCb3 inh: inhibitors of human phospholipase C beta3 | actives 0.18% (n = 370,000) | Q01970 | inhibition, % at 12.2 µM | Purified PLC-beta3, fluorogenic substrate, fluorescence
ADAM10 inh: inhibitors of human ADAM10 | O14672 | recombinant ADAM10, EDANS/DABCYL FRET peptide cleavage, 3 h | inhibition, % at 7 µM | actives 0.62% (n = 370,000) | AID 720582;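 active = inhibition above a per-campaign cutoff equal to the mean of compounds falling between control-based bounds plus 3 SD, cut at about 20% in these data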
PLC-gamma1 inh: inhibitors of human phospholipase C gamma1. P19174. purified PLC-gamma1, fluorogenic substrate, fluorescence. inhibition, % at 12.2 µM. actives 0.84% (n = 370,000). AID 720700; in the data active = inhibition above about 9.5%
Target sequence (P19174 whole entry, looked up): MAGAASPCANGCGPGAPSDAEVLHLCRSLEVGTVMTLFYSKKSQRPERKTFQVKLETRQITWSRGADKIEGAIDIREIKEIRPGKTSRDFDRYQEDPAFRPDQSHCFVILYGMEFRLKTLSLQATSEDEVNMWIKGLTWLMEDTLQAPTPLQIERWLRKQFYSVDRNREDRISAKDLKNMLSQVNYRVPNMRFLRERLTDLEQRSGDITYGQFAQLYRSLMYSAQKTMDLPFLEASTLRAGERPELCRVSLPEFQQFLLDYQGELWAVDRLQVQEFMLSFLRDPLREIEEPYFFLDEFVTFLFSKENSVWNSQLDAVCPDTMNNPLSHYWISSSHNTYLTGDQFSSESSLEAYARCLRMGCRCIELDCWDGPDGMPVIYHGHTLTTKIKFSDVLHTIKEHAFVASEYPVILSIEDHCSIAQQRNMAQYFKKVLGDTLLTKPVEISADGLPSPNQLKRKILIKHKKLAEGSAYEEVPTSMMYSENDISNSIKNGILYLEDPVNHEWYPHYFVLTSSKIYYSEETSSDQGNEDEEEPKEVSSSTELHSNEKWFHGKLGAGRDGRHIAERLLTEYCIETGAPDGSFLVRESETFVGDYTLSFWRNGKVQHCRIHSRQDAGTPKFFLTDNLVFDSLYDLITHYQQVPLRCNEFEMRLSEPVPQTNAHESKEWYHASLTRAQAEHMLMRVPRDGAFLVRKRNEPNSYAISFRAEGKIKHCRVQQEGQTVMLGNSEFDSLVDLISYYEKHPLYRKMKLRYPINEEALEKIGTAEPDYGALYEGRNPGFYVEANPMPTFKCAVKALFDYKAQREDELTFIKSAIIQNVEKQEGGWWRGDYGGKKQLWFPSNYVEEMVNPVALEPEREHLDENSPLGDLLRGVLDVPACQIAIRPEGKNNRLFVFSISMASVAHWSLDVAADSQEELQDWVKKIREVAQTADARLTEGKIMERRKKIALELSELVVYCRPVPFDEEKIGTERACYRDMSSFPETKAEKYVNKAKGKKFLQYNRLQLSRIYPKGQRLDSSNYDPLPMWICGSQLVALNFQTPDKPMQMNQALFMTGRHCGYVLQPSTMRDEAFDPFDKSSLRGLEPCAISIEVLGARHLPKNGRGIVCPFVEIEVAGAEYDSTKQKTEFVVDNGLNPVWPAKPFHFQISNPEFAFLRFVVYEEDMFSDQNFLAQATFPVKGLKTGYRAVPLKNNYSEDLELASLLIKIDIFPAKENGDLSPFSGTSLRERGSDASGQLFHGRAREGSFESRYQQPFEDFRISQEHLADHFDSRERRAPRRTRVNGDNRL
proKLK7 act conf: confirmation of human kallikrein-7 zymogen activators; shares compounds with KLK7 zymogen act; purified proKLK7, EDANS-DABCYL substrate fluorescence; scaled: vehicle 0, mature enzyme 100; activation, % at 7 µM; actives 68% (n = 3,200); AID 686949;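 active = activation, as change over the incubation, above the mean of all tested compounds plus 3 SD, cut at about 13% in these data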
EDANS-DABCYL int: optically interferes with EDANS-DABCYL signal, flagging KLK7 hits; actives 80% (n = 3,200); EDANS-DABCYL substrate fluorescence interference, no enzyme, 4 h; solvent 0%, active enzyme control 100%; activation, % at 7 µM; shares compounds with KLK7 zymogen act; AID 686952;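 active = activation above the all-compound mean plus 3 SD, ignoring values outside control-based bounds, cut at about 4.8% in these data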;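 also: value is the 4 h activation minus the activation read at time zero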
K7 EDANS ctr: counter-screen for kallikrein-7 activators: EDANS-DABCYL interference, dose response. shares compounds with KLK7 zymogen act. EDANS-DABCYL peptide fluorescence interference, no enzyme. EC50, µM. actives 20% (n = 250). AID 720493;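 active = compounds that raise the fluorescence signal in this interference counterscreen, with EC50 at or below 10 µM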;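 also: intact quenched peptide substrate alone read at 355 nm excitation and 520 nm emission; signal is fluorescence gain from T0 to T4 after four hours at room temperature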
ADAM10 confirm: human ADAM10 inhibition, confirmation. shares compounds with ADAM10 inh. ADAM10 QFRET peptide cleavage, EDANS fluorescence. inhibition, % at 6.95 µM. actives 1% (n = 2,100). AID 743208;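 active = inhibition above about 20% chosen separately for each screening run, limit read from the data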
ADAM17 counter: counter-screen for ADAM10 exosite inhibitors: inhibitors of human ADAM17; shares compounds with ADAM10 inh; ADAM17 QFRET peptide cleavage, EDANS fluorescence; inhibition, % at 6.95 µM; actives 0.5% (n = 2,100); AID 743214;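 active = mean triplicate inhibition above the solvent-only control wells' mean plus 3 SD, cut at about 12% in these data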
ADAM10 ctr: counter-screen for ADAM17 exosite inhibitors: inhibitors of human ADAM10. shares compounds with ADAM17 inh. recombinant ADAM10, EDANS/DABCYL FRET peptide cleavage, 3 h. inhibition, % at 6.95 µM. actives 47% (n = 2,900). AID 743256;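 active = mean inhibition over the triplicate runs exceeds the activity threshold set in the earlier primary screen, cut at about 20% in these data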
ADAM17 confirm: confirmation of inhibitors of human ADAM17; shares compounds with ADAM17 inh; recombinant ADAM17, EDANS/DABCYL QFRET peptide cleavage; inhibition, % at 6.95 µM; actives 65% (n = 2,900); AID 743257;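 active = mean inhibition across replicates above the hit cutoff set in the primary screen, cut at about 8.5% in these data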
PLCg1 ctr: inhibits human PLC-gamma1 in PLC-beta3 counter-screen; shares compounds with PLC-gamma1 inh; purified PLC-gamma1, fluorogenic substrate, fluorescence; inhibition, % at 12.3 µM; actives 3.1% (n = 3,300); in the data active = inhibition above about 9.5%
PLCb3 confirm: confirmation of human PLC-beta3 inhibitors; purified PLC-beta3, fluorogenic substrate fluorescence; shares compounds with PLC-gamma1 inh; actives 1% (n = 3,300); inhibition, % at 12.3 µM; AID 743261
Hits are given with their value; n = inactive; x = no result shown. A selection: hits, their analogues and other compounds. The true share with any hit is near 2.9%. Rule as the data show it, unless noted: active = inhibition above about 11%; inactive = the rest.

SMILES | KLK7 zymogen act | ADAM17 inh | PLCb3 inh | ADAM10 inh | PLC-gamma1 inh | proKLK7 act conf | EDANS-DABCYL int | others
COc1ccccc1NC(=O)c1cc2ccc(O)cc2o/c1=N\O | n | n | n | n | n | x | x
C=CCn1c(SCC(=O)Nc2ccccc2C)nnc1-c1ccncc1 | n | n | n | n | n | x | x
COc1ccc(Oc2c(C)oc3c(CN(C)C)c(O)ccc3c2=O)cc1 | 14 | n | n | n | n | 32 | 31
CCN(CC)S(=O)(=O)c1ccc2c(c1)NC(=O)C1CCCN21 (stereo not given) | n | n | n | n | n | x | x
CCOc1ccc(/C=C(\C)C(=O)c2c(C)cc(C)[nH]c2=O)cc1 | 27.8 | n | n | 19.8 | 12.4 | n | n | ADAM10 confirm=n;ADAM17 counter=n;PLCg1 ctr=n;PLCb3 confirm=n
CC(=O)c1ccc(-c2ccc(C(=O)N(C)Cc3nc4ccccc4c(=O)[nH]3)o2)cc1 | 26 | n | n | n | n | n | n
Cc1ccc(OCC(=O)Nc2ccc(-c3nc4ncccc4o3)cc2)c(C)c1 | n | n | n | n | n | x | x
COc1ccc2nc(Nc3nc(CSc4ccc(C)cc4)cc(=O)[nH]3)nc(C)c2c1 | n | n | n | n | n | x | x
COc1ccc(CCNC(=O)CSc2nc(N)c(C#N)c(-c3cccs3)c2C#N)cc1OC | 22.2 | 8.9 | n | n | n | 35.1 | 40.6 | ADAM10 ctr=n;ADAM17 confirm=n
Cc1ccc(/C=C2\Oc3c(ccc(O)c3CN3CCN(C)CC3)C2=O)cc1 | 57.5 | n | n | n | n | 31.1 | 25.2
Cc1ccc(N=Cc2c(O)c3ccccc3n(C)c2=O)cc1 | 29.2 | n | n | n | n | n | n
Nc1cc(Nc2ccccc2)c2nonc2c1[N+](=O)[O-] | 13.5 | n | n | n | 10.7 | n | n | PLCg1 ctr=n;PLCb3 confirm=n
CCc1ccccc1NC(=O)CSc1nc2n[nH]c(C)c2c(=N)n1-c1ccc(OC)cc1 | 31.4 | 11.9 | n | n | n | 20.2 | 16.1 | K7 EDANS ctr=3.27;ADAM10 ctr=n;ADAM17 confirm=9.0
COC(=O)c1cc(OC)c(OC)cc1N=CC1=C(O)CC(C)(C)CC1=O | n | n | n | n | n | x | x
CCC1Sc2ccc(S(=O)(=O)Nc3ccc(OC)c(OC)c3)cc2NC1=O (stereo not given) | n | n | n | n | n | x | x
O=c1[nH]c(N2CCOCC2)cc2ccccc12 | 34 | n | n | n | n | 20 | n | K7 EDANS ctr=n
CCCCC[n+]1cccc2c3ccccc3ccc21 | 26 | n | n | n | n | 16 | 17
O=C(NCCCN1CCOCC1)c1cc2c(=O)[nH]c3ccccc3c2s1 | 14 | n | n | n | n | n | 12
CCOc1ccc(NC(=O)C2CCCN(S(=O)(=O)c3c(C)nn(C)c3C)C2)cc1 (stereo not given) | n | n | n | n | n | x | x
COc1ccc(-n2c(=S)[nH]c3cc(C(=O)NCc4ccccc4)ccc3c2=O)c(OC)c1 | n | 9.0 | n | 24.4 | n | x | x | ADAM10 confirm=n;ADAM17 counter=n;ADAM10 ctr=n;ADAM17 confirm=10.3
O=C(CSc1ccc(Cl)cc1Cl)N1CCC(c2nc3ccccc3s2)CC1 | n | 12 | n | 21 | 11 | x | x | ADAM10 confirm=n;ADAM17 counter=n;ADAM10 ctr=n;ADAM17 confirm=13;PLCg1 ctr=n;PLCb3 confirm=n
NC(=O)CSc1nnc(-c2ccccn2)n1Cc1ccco1 | n | n | n | n | n | x | x
O=C(CSc1nc2c(c(C(F)(F)F)n1)CCc1ccccc1-2)NCc1ccccc1 | n | n | n | n | n | x | x
COc1cccc(N=c2oc3cc(O)ccc3cc2C(=O)NCC2CCCO2)c1 (stereo not given) | 66 | n | n | n | n | n | 6.5
Cc1ccc(O)c(N=Cc2cc(Cc3ccccc3)cc([N+](=O)[O-])c2O)c1 | n | 18.7 | n | 37.6 | n | x | x | ADAM10 confirm=n;ADAM17 counter=n;ADAM10 ctr=21.6;ADAM17 confirm=n
SMILES | KLK7 zymogen act | ADAM17 inh | PLCb3 inh | ADAM10 inh | PLC-gamma1 inh | proKLK7 act conf | EDANS-DABCYL int | others
OC1c2cc(Cl)cc(Cl)c2N=C2CCCN21 (stereo not given) | 15 | n | n | n | n | 18 | 11 | K7 EDANS ctr=n
CCOC(=O)NN1C(=O)c2ccccc2NC1c1ccccn1 (stereo not given) | n | n | n | n | n | x | x
Cc1ccccc1NC(=O)CSc1nc(N)c(C#N)c(-c2cccs2)c1C#N | n | n | n | n | n | x | x
Cc1cc(N2CCCCC2)nc(SCc2ccc(C#N)cc2)n1 | n | 8.6 | n | 26 | 11 | x | x | ADAM10 confirm=n;ADAM17 counter=n;ADAM10 ctr=20;ADAM17 confirm=13;PLCg1 ctr=n;PLCb3 confirm=n
COc1ccc(Oc2coc3c(CN(C)C)c(O)ccc3c2=O)cc1 | n | n | n | n | n | x | x
CCc1noc(C)c1C(=O)N1CCC(CCC(=O)Nc2cccc(OC)c2)CC1 | n | n | n | n | n | x | x
CN1CC=C2C(C#N)=C(N)C(C#N)(C#N)C(c3ccsc3)C2C1 (stereo not given) | 15 | n | n | n | n | 57 | 55
COC(=O)c1ccc(NC2CC(=O)N(c3ccccc3C)C2=O)cc1 (stereo not given) | n | n | n | n | n | x | x
C[C@@H](NC(=O)C(=O)c1c[nH]c2ccccc12)c1ccccc1 | n | n | n | n | n | x | x
Cc1cccc(C)c1NC(=S)N1CCCN(C)CC1 | n | n | n | n | n | x | x
COc1cccc(-c2cnc3cccnn23)c1 | 46.1 | n | n | n | n | 38.5 | 44.7
CCOc1cc2c(cc1OCC)C(c1ccc(F)cc1)NCC2 (stereo not given) | n | n | n | n | n | x | x
COc1ccccc1NC(=O)CCNS(=O)(=O)c1ccc2[nH]c(=O)oc2c1 | n | n | n | n | n | x | x

Screens as filed in PubChem BioAssay.
